Test results published in the supplement of paper PMC12645437, “Orthogonal IMiD-Degron Pairs Induce Selective Protein Degradation in Cells” (ACS Chemical Biology, 2025).
Over roughly 8,300 sequences, “log2 fold change of degron read counts, EGFP-low vs EGFP+ sorted cells (limma voom), compound-induced degradation” has its median near -1.1; the highest 2% begin near 3.2. What follows is part of a selection rich in the highest values, with near analogues and random picks from the rest.

Biological target: T1, CRBN, Q96SW2
T1 chain: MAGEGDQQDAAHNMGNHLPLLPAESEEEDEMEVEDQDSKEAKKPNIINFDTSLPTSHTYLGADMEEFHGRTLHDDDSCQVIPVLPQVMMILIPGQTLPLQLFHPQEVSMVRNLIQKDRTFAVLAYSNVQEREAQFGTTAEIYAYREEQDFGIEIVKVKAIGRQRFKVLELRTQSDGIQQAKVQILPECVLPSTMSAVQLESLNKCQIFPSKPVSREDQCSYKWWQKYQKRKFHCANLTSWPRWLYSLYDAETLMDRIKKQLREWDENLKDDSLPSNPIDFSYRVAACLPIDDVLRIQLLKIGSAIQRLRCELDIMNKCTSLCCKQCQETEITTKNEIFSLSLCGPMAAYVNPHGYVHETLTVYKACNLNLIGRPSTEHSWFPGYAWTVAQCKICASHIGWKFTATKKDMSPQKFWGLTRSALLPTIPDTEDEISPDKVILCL
Experiment: log2 fold change of degron read counts, EGFP-low vs EGFP+ sorted cells (limma voom), compound-induced degradation; higher = more compound-induced degradation of the degron-EGFP fusion; degrons are variants of IKZF1/3 zinc finger 2; compound dose not given here
Conditions: Jurkat, 18 h
Description: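 Pooled library of 8380 IKZF3 ZF2 degron mutants (positions 146-167 varied within the IKZF3 130-189 degron; only the varied core is printed, flanks not printed) fused to EGFP with IRES-mCherry, lentivirally expressed in Jurkat cells. mCherry+ cells were treated with one IMiD compound for 18 h (dose not stated) and FACS-sorted into EGFP-low and EGFP+ populations. Degron sequences were counted by NGS, and log2FC (EGFP-low vs EGFP+) was estimated by limma voom over 3 biological replicates.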

[1] = compound: compound 19 (5-tert-butyl-thalidomide)
[2] = compound: compound 22 (5-morpholino-thalidomide)
[3] = compound: compound 33 (diphenyl IMiD analogue)
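Note: pooled lentiviral library of zinc finger degron-EGFP fusions in mCherry-positive Jurkat cells, FACS-sorted after compound exposure, with degron abundance counted by next-generation sequencing.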

B1: 46F_47D_49E_50V_52G_53A_54Y_55F_67L_, Q9UKT9 (peptide)
chain: FDCEVCGAYFTQKGNLLRHIKL
log2 fold change of degron read counts [1]: -0.638 | log2 fold change of degron read counts [2]: -1.5 | log2 fold change of degron read counts [3]: -0.115 | log2 fold change of degron read counts (compound: thalidomide): -0.462

B2: 46L_47V_49N_50Q_52G_53F_54T_55C_67L_, Q9UKT9 (peptide)
chain: LVCNQCGFTCTQKGNLLRHIKL
log2 fold change of degron read counts [1]: -2.33 | log2 fold change of degron read counts [2]: -3.26 | log2 fold change of degron read counts [3]: -0.847 | log2 fold change of degron read counts (compound: thalidomide): -1.21

B3: 46F_47L_49N_50Q_52G_53H_54S_55F_67L_, Q9UKT9 (peptide)
chain: FLCNQCGHSFTQKGNLLRHIKL
log2 fold change of degron read counts [1]: -2.63 | log2 fold change of degron read counts [2]: -2.99 | log2 fold change of degron read counts [3]: -3.12 | log2 fold change of degron read counts (compound: thalidomide): -2.74

B4: 46F_47A_49E_50I_52G_53R_54I_55F_67L_, Q9UKT9 (peptide)
chain: FACEICGRIFTQKGNLLRHIKL
log2 fold change of degron read counts [1]: 0.366 | log2 fold change of degron read counts [2]: -1.59 | log2 fold change of degron read counts [3]: -1.49 | log2 fold change of degron read counts (compound: thalidomide): -1.01

B5: 46F_47V_49D_50I_52G_53A_54N_55F_67L_, Q9UKT9 (peptide)
chain: FVCDICGANFTQKGNLLRHIKL
log2 fold change of degron read counts [1]: -0.564 | log2 fold change of degron read counts [2]: 1.47 | log2 fold change of degron read counts [3]: 0.815 | log2 fold change of degron read counts (compound: thalidomide): 1.12

B6: 46F_47K_49P_50I_52G_53R_54Q_55F_67L_, Q9UKT9 (peptide)
chain: FKCPICGRQFTQKGNLLRHIKL
log2 fold change of degron read counts [1]: -2.24 | log2 fold change of degron read counts [2]: -2.58 | log2 fold change of degron read counts [3]: -2.12 | log2 fold change of degron read counts (compound: thalidomide): -0.821

B7: 46L_47R_49P_50I_52G_53F_54S_55C_67L_, Q9UKT9 (peptide)
chain: LRCPICGFSCTQKGNLLRHIKL
log2 fold change of degron read counts [1]: 2.24 | log2 fold change of degron read counts [2]: 1.9 | log2 fold change of degron read counts [3]: 2.44 | log2 fold change of degron read counts (compound: thalidomide): 2.71

B8: 46L_47V_49P_50I_52G_53F_54S_55C_67L_, Q9UKT9 (peptide)
chain: LVCPICGFSCTQKGNLLRHIKL
log2 fold change of degron read counts [1]: 2.25 | log2 fold change of degron read counts [2]: 3.63 | log2 fold change of degron read counts [3]: 2.38 | log2 fold change of degron read counts (compound: thalidomide): 3.59

B9: 46L_47F_49P_50I_52G_53F_54S_55C_67L_, Q9UKT9 (peptide)
chain: LFCPICGFSCTQKGNLLRHIKL
log2 fold change of degron read counts [1]: 3.55 | log2 fold change of degron read counts [2]: 3.56 | log2 fold change of degron read counts [3]: 2.79 | log2 fold change of degron read counts (compound: thalidomide): 2.78

B10: 46L_47F_49P_50I_52G_53F_54E_55C_67L_, Q9UKT9 (peptide)
chain: LFCPICGFECTQKGNLLRHIKL
log2 fold change of degron read counts [1]: 2.8 | log2 fold change of degron read counts [2]: 2.89 | log2 fold change of degron read counts [3]: 1.47 | log2 fold change of degron read counts (compound: thalidomide): 0.989

B11: 46L_47N_49P_50I_52G_53F_54S_55C_67L_, Q9UKT9 (peptide)
chain: LNCPICGFSCTQKGNLLRHIKL
log2 fold change of degron read counts [1]: 2.9 | log2 fold change of degron read counts [2]: 2.01 | log2 fold change of degron read counts [3]: 1.38 | log2 fold change of degron read counts (compound: thalidomide): 2

B12: 46L_47C_49P_50I_52G_53F_54S_55C_67L_, Q9UKT9 (peptide)
chain: LCCPICGFSCTQKGNLLRHIKL
log2 fold change of degron read counts [1]: 2.83 | log2 fold change of degron read counts [2]: 3.15 | log2 fold change of degron read counts [3]: 3 | log2 fold change of degron read counts (compound: thalidomide): 3.11

B13: 46F_47Q_49E_50I_52G_53R_54N_55F_67L_, Q9UKT9 (peptide)
chain: FQCEICGRNFTQKGNLLRHIKL
log2 fold change of degron read counts [1]: -2.38 | log2 fold change of degron read counts [2]: -2.7 | log2 fold change of degron read counts [3]: -0.772 | log2 fold change of degron read counts (compound: thalidomide): 0.915

B14: 46F_47A_49P_50Q_52G_53A_54H_55F_67L_, Q9UKT9 (peptide)
chain: FACPQCGAHFTQKGNLLRHIKL
log2 fold change of degron read counts [1]: 0.167 | log2 fold change of degron read counts [2]: -2 | log2 fold change of degron read counts [3]: -1.13 | log2 fold change of degron read counts (compound: thalidomide): -1.72
